Here are results for 40 molecules from PubChem BioAssay AID1654 (Sanford-Burnham Center for Chemical Genomics, 2009).

Molecules are shown by their SMILES. About 1,500 (0.52%) of roughly 290,000 compounds were called active. Rule as the data show it: active = inhibition above about 50%; inactive = the rest. Many of the other results were omitted from the sample, so actives are more common in it than they were.

A word on the inhibition: it is the change of the read-out against control, counted positive when it falls.

The target in this experiment is Dual specificity protein phosphatase 3 (Homo sapiens) (UniProt P51452). Put plainly: inhibition of human DUSP3 activity – biochemical, absorbance, uHTS, primary screen (AID 1654). To be noted: recombinant VHR phosphatase, pNPP absorbance, at 13.3 µM, hits give high values.
Dual specificity protein phosphatase 3 (Homo sapiens), sequence (P51452 whole entry, looked up): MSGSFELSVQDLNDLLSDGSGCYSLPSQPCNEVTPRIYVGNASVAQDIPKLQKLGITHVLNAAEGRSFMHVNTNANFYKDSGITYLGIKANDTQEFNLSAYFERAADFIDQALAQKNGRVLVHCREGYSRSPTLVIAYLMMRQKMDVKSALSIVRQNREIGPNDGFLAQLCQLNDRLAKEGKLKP
Take `COc1ccccc1S(=O)(=O)c1c(C)cc(C)[nH]c1=O`: the inhibition was 8.8% (inactive).

Take `O=C1Nc2cc(C(=O)N3CCN(c4ccc(F)cc4)CC3)ccc2NC1CSCc1cccc(F)c1` (stereo not given): the inhibition was -24.2% (inactive).

Consider `CCOC(=O)CC1COCCN1C(=O)c1cc(COc2ccc(F)c(F)c2)on1` (stereo not given), for which the inhibition is -31.1% (inactive).

`CC(=O)Nc1ccc(Nc2ncnc3c2nnn3Cc2ccccc2Cl)cc1`: the inhibition was 52% (active).

As for `CCOC(=O)c1cc(S(=O)(=O)NCCc2ccc(OC)c(OC)c2)cn1C`, the inhibition is 55.6% (active).

Regarding `O=C(C(NS(=O)(=O)c1cccc2nsnc12)c1ccccc1)N1CCN(c2ccccc2)CC1` (stereo not given), the inhibition is -12.8% (inactive).

As to `O=S(=O)(NC1CCCCC1N1CCCCC1)c1ccc(Cl)cc1` (stereo not given), the inhibition is 52% (active).

As for `O=c1[nH]cnc2c1c(-c1ccccc1)cn2-c1ccc(F)cc1`, the inhibition was -6.9% (inactive).

In the case of `COc1cc(C(=O)NCc2ccncc2)cc(Br)c1OCc1ccccc1`, the inhibition was 50% (active).

With `CCc1ccc2nc3sc(C(=O)Nc4nnc(CC)s4)c(N)c3cc2c1`, the inhibition is 52.7% (active).

As for `CN(C(=O)C1CCN(c2ncnc3c2nc2n3CCCCC2)CC1)C1CCCCC1`, the inhibition was 21.1% (inactive).

For the molecule `CCOC(=O)c1ccc2[nH]c3c(c2c1)CCCC3NC=O` (stereo not given), the inhibition was 5.2% (inactive).

Consider `N#Cc1c(-c2ccccc2)nc(SCc2ccc([N+](=O)[O-])cc2)[nH]c1=O`, for which the inhibition is 4.1% (inactive).

As for `COc1cc(Cl)ccc1OCc1cc(C(=O)N(C)CCc2c(C)n[nH]c2C)no1`, the inhibition is 1.6% (inactive).

Regarding `CC1(C)CC(=O)C=C(Nc2ccccc2)C1`, the inhibition is -8.5% (inactive).

For the molecule `N=c1oc2ccccc2cc1C(=O)NCc1ccccc1`, the inhibition is -2.5% (inactive).

Consider `CCS(=O)(=O)NCCc1ccc(OC)c(OC)c1`, for which the inhibition was 3.5% (inactive).

With `COc1ccc(S(=O)(=O)N(CC(=O)NCc2ccco2)c2ccc(F)cc2)cc1`, the inhibition is -4.2% (inactive).

In the case of `Cc1ccc(NC(=S)N(CCCN2CCC(C)CC2)Cc2ccco2)cc1`, the inhibition was 53.6% (active).

Consider `CC1CN(C(=S)Nc2ccc(Br)cc2Cl)CC(C)O1` (stereo not given), for which the inhibition was 15% (inactive).

With `C=CCN1C(=NC(=O)COc2ccccc2)SC2CS(=O)(=O)CC21` (stereo not given), the inhibition is 19% (inactive).

For the molecule `Cc1c(CCC(=O)O)c(=O)oc2cc(OCc3ccc(Br)cc3)ccc12`, the inhibition was 2.4% (inactive).

Regarding `COc1ccc(NC(=O)c2cc([N+](=O)[O-])ccc2NC(=O)CNC2CCCCC2C)c(OC)c1` (stereo not given), the inhibition was 12.5% (inactive).

As for `Cc1c(C(=O)NCCCc2ccccc2)cccc1[N+](=O)[O-]`, the inhibition is 22.5% (inactive).

For `CCOCCCNCc1ccc(OCc2ccc(F)cc2)c(OC)c1`, the inhibition was 23.4% (inactive).

As for `CCn1nnnc1SCC(=O)c1ccc(C)cc1C`, the inhibition was 8.9% (inactive).

Turning to `CC1CCCCC1NC(=O)c1cn(C)c2ccc(S(=O)(=O)N3CCOCC3)cc2c1=O` (stereo not given), the inhibition is 5.7% (inactive).

With `Cc1ccccc1NC(=O)CN1C(=O)N/C(=C\c2cccn2-c2cccc(C(=O)O)c2)C1=O`, the inhibition is 35.6% (inactive).

With `CC(=O)N1CCCc2cc(S(=O)(=O)N3CCCC(C(=O)NCc4ccc(Cl)cc4)C3)ccc21` (stereo not given), the inhibition is 5.3% (inactive).

For the molecule `COC(=O)c1c(NC(=O)COc2ccc(Cl)cc2Cl)sc2c1CC(C)(C)NC2(C)C`, the inhibition is 7.7% (inactive).

For the molecule `COc1ccc(NC(=S)N2CCCC(CO)C2)c(OC)c1` (stereo not given), the inhibition was -17.2% (inactive).

Take `CCc1ccccc1NC(=O)c1ccc2c(c1)CCN2S(C)(=O)=O`: the inhibition is -17.9% (inactive).

As to `Cc1ccc(CS(=O)(=O)CCC(=O)NCc2ccc(F)cc2)cc1`, the inhibition was 57.9% (active).

With `O=C(NCc1ccco1)C1CCCN(S(=O)(=O)c2cccc3nonc23)C1` (stereo not given), the inhibition is 3.6% (inactive).

On to `CC(=O)N1CCN(CC(=O)Nc2ccc(C)c(F)c2)CC1`, for which the inhibition is 0.1% (inactive).

Consider `Cc1cc(C)nc(SC2CCCCC2NS(=O)(=O)c2ccc(Cl)cc2)n1` (stereo not given), for which the inhibition is 1.5% (inactive).

Take `CC(C)Oc1ccc(C(CC(=O)N2CCOCC2)C(C)C)cc1` (stereo not given): the inhibition was 53% (active).

Regarding `CN(C)CCCn1c(SCc2ccc(Cl)cc2)nnc1-c1ccncc1`, the inhibition was 24% (inactive).

On to `CCOc1ccc(-c2noc(CCC(=O)NC3CCCC3)n2)cc1OC`, for which the inhibition is 27.7% (inactive).

`COc1ccc(Nc2cc(=O)oc3ccccc23)cc1`: the inhibition was 11.9% (inactive).
